From the supplement of paper PMC10338343 come the findings set out here.

The test system of experiment [1] is MILI (PIWIL2) piRISC loaded with piRNA #1 (26 nt). The experiment in a line: pre-steady-state target cleavage rate (min^-1); guide: piRNA #1 5'p-UGAGGUAGUAGGUUGUAUAGUAUCCA; higher = faster piRNA-guided slicing of the target. As to conditions: auxiliary factor: 500 nM mouse GTSF1. In outline:
(§1)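 Active affinity-purified piRISC (1 nM) loaded with one synthetic guide was mixed with a transcribed, DNA-blocked target RNA library (0.1 nM), with or without 500 nM GTSF1 partner protein, in HEPES–potassium acetate buffer at 33 °C for 0–8 or 0–960 min. Uncleaved targets were sequenced, normalised to depth and to weakly complementary targets, and pooled across three trials, with k3 capped at 0.0001 min^-1. The pre-steady-state cleavage rate was determined with a burst-and-steady-state fit.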

Experiment [2] concerns EfPiwi piRISC loaded with piRNA #1 (26 nt). Description: pre-steady-state target cleavage rate (min^-1); auxiliary factor: 500 nM Ephydatia muelleri Gtsf1; guide: piRNA #1 5'p-UGAGGUAGUAGGUUGUAUAGUAUCCA; MIWI and MILI are mouse PIWI proteins and EfPiwi is from a freshwater sponge; tags in brackets are library labels; higher = faster piRNA-guided slicing of the target. In outline:
as §1

± gives the standard deviation.

Take GGAGACGAUACUAUACAAGCUACUACCACA: the “pre-steady-state target cleavage rate” value in experiment [1] turned out to be 0.311 ± 0.016; in experiment [2], 0.00387 ± 0.0017.
On the same counts, the results for GGAGUGGCUACUAUACAACCUACUACCUCA are 0.19 ± 0.012 and 0.0198 ± 0.0079.
As for GGAGACGAUACUAUACUACCUAGUACCUCA, the results for the “pre-steady-state target cleavage rate” value in experiment [1] and in experiment [2] were 0.0742 ± 0.015 and 0.00268 ± 0.0016, respectively.
On the same counts, the results for GGAGAGGAUACUAUACAACCUACAAGCUCA are 0.00476 ± 0.0031 and 0.00284 ± 0.0023.
Taken in the same sequence, the figures for GGAGACGAUACUAUACAACCAACUACCUCA were 0.00952 ± 0.004 and 0.00552 ± 0.0017.
Taken in the same sequence, the figures for GGAGAGGAUUGAAUACAACCUACUACCUCA were 0.0664 ± 0.0088 and 0.00721 ± 0.0044.
Turning to GGAGAGGAUACUAUACAACCUACUAUCUCA, the “pre-steady-state target cleavage rate” value in experiment [1] stood at 0.131 ± 0.012; in experiment [2], 0.081 ± 0.036.
On the same counts, the results for GGAGACGAUACUAUACAAGCUACUACCUCA are 0.269 ± 0.016 and 0.00854 ± 0.0028.
On the same counts, the results for GGAGAGGAUUACUAUACAACCUACUACCUCA are 0.132 ± 0.0095 and 0.0829 ± 0.03.
On the same counts, the results for GGAGUGGUUACUAUACAACCUACAACCUCA are 0.0861 ± 0.0095 and 0.00227 ± 0.0015.
In the case of GGAGACGAUACUAAACAAGCUACUACCUCA, the “pre-steady-state target cleavage rate” value was found to be 0.268 ± 0.016 in experiment [1] and 0.00331 ± 0.0031 in experiment [2].
On the same counts, the results for GGAGAGGAUACUUUACAACCAACUACCUCA are 0.00433 ± 0.0019 and 0.00291 ± 0.0016.
GGAGACCUAACUAUACAACCUACUACCUUCA: the “pre-steady-state target cleavage rate” value in experiment [1] amounted to 0.14 ± 0.028; in experiment [2] it was 0.0285 ± 0.011.
On the same counts, the results for GGAGACCAUAGUUUACAACCUACUACCUCA are 0.0547 ± 0.0081 and 0.0227 ± 0.0096.
Taken in the same sequence, the figures for GGAGACGAUACAAUACAACCUACAACCUCA were 0.152 ± 0.018 and 0.00274 ± 0.0027.
GGAGACGAUACUAUACAACCUACUACCUAA: the “pre-steady-state target cleavage rate” value in experiment [1] was determined as 0.153 ± 0.015; in experiment [2] it was 0.103 ± 0.033.
Regarding GGAGAGGUUACUAUACAACCUACUACCUCA, the entries for the “pre-steady-state target cleavage rate” value in experiment [1] and in experiment [2] were 0.197 ± 0.014 and 0.0625 ± 0.025, respectively.
On the same counts, the results for GGAGUGGAUACCUAUACAACCUACUACCUCA are 0.0993 ± 0.019 and 0.0485 ± 0.018.
On the same counts, the results for GGAGACCAUACUAUACAACCUACUACUUCA are 0.189 ± 0.019 and 0.00607 ± 0.0024.
On the same counts, the results for GGAGACCUAUCUAUACAACCUACUACCUCCA are 0.0927 ± 0.0097 and 0.0208 ± 0.0083.
As for GGAGACCUAAGUUUACAACCUACUACCUCA, the results for the “pre-steady-state target cleavage rate” value in experiment [1] and in experiment [2] were 0.0168 ± 0.0041 and 0.00645 ± 0.0046, respectively.
Taken in the same sequence, the figures for GGAGACCAUACUAUACAACCCACUACCUCA were 0.0223 ± 0.0041 and 0.0058 ± 0.0024.
On the same counts, the results for “GGAGACCUUACUAUACAACCUACUACCUCA [g2:g22:cont:t1A]” are 0.165 ± 0.018 and 0.0238 ± 0.0084.
Taken in the same sequence, the figures for GGAGAGGAUACUAUAUCAACCUACUACCUCA were 0.107 ± 0.0098 and 0.0145 ± 0.0066.
On to GGAGACCUAUCUAUACAACCUAGUACCUCA, for which the results for the “pre-steady-state target cleavage rate” value in experiment [1] and in experiment [2] were 0.0209 ± 0.0054 and 0.00361 ± 0.0027, respectively.
Taken in the same sequence, the figures for GGAGUGGAUAGUAUACAACCUACUACCACA were 0.0277 ± 0.0092 and 0.00327 ± 0.0018.
On to GGAGACCUAACUAUUACAACCUACUACCUCA, for which the results for the “pre-steady-state target cleavage rate” value in experiment [1] and in experiment [2] were 0.099 ± 0.023 and 0.0205 ± 0.0091, respectively.
On to GGAGAGGUAACUAUACAACCUACUACCUCA, for which the results for the “pre-steady-state target cleavage rate” value in experiment [1] and in experiment [2] were 0.103 ± 0.015 and 0.00695 ± 0.0039, respectively.
Take GGAGACCUUACUAUACAACCUACUACCUGA: the “pre-steady-state target cleavage rate” value came to 0.117 ± 0.016 in experiment [1] and 0.00415 ± 0.0019 in experiment [2].
On the same counts, the results for GGAGACGAUACUAUACAACCUACUACUUCA are 0.162 ± 0.013 and 0.00983 ± 0.0039.
On the same counts, the results for GGAGACCUAACUAUACAACCUACUACCUCCA are 0.123 ± 0.021 and 0.015 ± 0.0066.
On the same counts, the results for GGAGACGGUACUAUACAACCUACUACCUCA are 0.187 ± 0.016 and 0.0154 ± 0.0059.
As for GGAGACCUUACUAUACAACCCACUACCUCA, the “pre-steady-state target cleavage rate” value in experiment [1] was 0.0224 ± 0.0038; in experiment [2] it was 0.00926 ± 0.0048.
Consider GGAGACCAUUCUAUACAACCUACUACCUGA, for which the “pre-steady-state target cleavage rate” value is 0.0973 ± 0.016 in experiment [1] and 0.00652 ± 0.0034 in experiment [2].
Taken in the same sequence, the figures for GGAGACGAUACUAUACAACCUACUAACCUCA were 0.194 ± 0.02 and 0.0059 ± 0.0019.
Consider GGAGACCAUACUAUACAAUCUACUACCUCA, for which the entries for the “pre-steady-state target cleavage rate” value in experiment [1] and in experiment [2] were 0.146 ± 0.013 and 0.00847 ± 0.004, respectively.
With “GGAGAGGAUACUAUACAACCUACUACCUCG [g2:g25:cont:t1G]”, the “pre-steady-state target cleavage rate” value in experiment [1] was 0.175 ± 0.015; in experiment [2] it was 0.143 ± 0.048.
GGAGACGAUACCAUACAACCUACUACCUCA: the “pre-steady-state target cleavage rate” value in experiment [1] turned out to be 0.236 ± 0.027; in experiment [2], 0.124 ± 0.045.
As for GGAGACCAUACUAUACAACUUACUACCUCA, the results for the “pre-steady-state target cleavage rate” value in experiment [1] and in experiment [2] were 0.0165 ± 0.0023 and 0.00338 ± 0.0027, respectively.
GGAGAGGAAACUAUACAAGCUACUACCUCA: the “pre-steady-state target cleavage rate” value in experiment [1] amounted to 0.179 ± 0.031; in experiment [2], 0.00403 ± 0.0014.
As to GGAGACGACUACUAUACAACCUACUACCUCA, the “pre-steady-state target cleavage rate” value was determined as 0.204 ± 0.017 in experiment [1] and 0.01 ± 0.0046 in experiment [2].
On the same counts, the results for GGAGUGGUUACUAUACUACCUACUACCUCA are 0.183 ± 0.01 and 0.00596 ± 0.0023.
As for GGAGAGCAUACUAUACAACCUACUACCUGA, the “pre-steady-state target cleavage rate” value in experiment [1] was determined as 0.112 ± 0.017; in experiment [2] it was 0.00603 ± 0.0027.
Consider GGAGACCUAUCUAUACAUCCUACUACCUCA, for which the results for the “pre-steady-state target cleavage rate” value in experiment [1] and in experiment [2] were 0.182 ± 0.018 and 0.00738 ± 0.0031, respectively.
Consider GGAGACCUUACUAUACACCCUACUACCUCA, for which the figures for the “pre-steady-state target cleavage rate” value in experiment [1] and in experiment [2] were 0.058 ± 0.0099 and 0.00862 ± 0.0036, respectively.
Consider GGAGACGAUACUAUACAACCUACAAGCUCA, for which the “pre-steady-state target cleavage rate” value in experiment [1] was found to be 0.0171 ± 0.0086; in experiment [2], 0.00381 ± 0.0023.
On to GGAGACGAAUCUAUACAACCUACUACCUCA, for which the “pre-steady-state target cleavage rate” value in experiment [1] is 0.146 ± 0.015; in experiment [2] it was 0.0517 ± 0.018.
Taken in the same sequence, the figures for GGAGACCUAACUAUACAACCUCCUACCUCA were 0.0273 ± 0.011 and 0.00446 ± 0.0029.
As for GGAGACCUAACUAUACAACCUACUACGUGA, the “pre-steady-state target cleavage rate” value stood at 0.0518 ± 0.018 in experiment [1] and 0.0069 ± 0.0046 in experiment [2].
Taken in the same sequence, the figures for GGAGACCUAUGAUCACAACCUACUACCUCA were 0.00534 ± 0.0024 and 0.00429 ± 0.0038.
As to “GGAGACCAUACUAUACAACCUACUACCUCU [g2:g23:cont:t1U]”, the “pre-steady-state target cleavage rate” value in experiment [1] amounted to 0.254 ± 0.024; in experiment [2], 1.45 ± 0.55.
On the same counts, the results for GGAGACCAUUCUAUACAACCUACUACGUCA are 0.0404 ± 0.0088 and 0.0027 ± 0.0025.
Taken in the same sequence, the figures for GGAGACCAUACUAUACAUCCUACUACCACA were 0.279 ± 0.028 and 0.00302 ± 0.0024.
